This note sets out measurements from PubChem BioAssay (EPA / NIEHS).

Experiment [1] can be described thus: CCTE_Shafer_MEA_acute_spike_number: CCTE's Neural Acute Assay for Total Number of Spikes, Shafer Lab (AID 2284008).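 For AC50: curve fitted for decrease in spike count so AC50 reflects inhibitors.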 The method in brief: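 Rat primary cortical neurons on 48-well MEA plates, DIV 13 or 15, at 37 C. 40 min baseline then 40 min with compound (0.03-40 uM); spikes detected at 8x rms noise, expressed as percent change from baseline.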
The nature of experiment [2]: CCTE_Shafer_MEA_acute_firing_rate_mean: CCTE's Neural Acute Assay for Mean Firing Rate, Shafer Lab (AID 2284009).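 Note: analyzed for loss of signal so actives lower firing rate relative to DMSO.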 The method in brief: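 Primary rat cortical neurons on 16-electrode MEA wells were exposed on DIV 13 or 15 to compound (0.03-40 uM). Spike counts per recording time, averaged over electrodes, were compared between 40-min baseline and 40-min post-exposure recordings as percent change.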

A short description of experiment [3]: CCTE_Harrill_HTTr_Viability_MCF7: CCTE's 6-hour Cell Viability Assessment for the High-Throughput Transcriptomics (HTTr) Platform, in MCF-7 cells cultured in DMEM + 10% fetal bovine serum, Harrill Lab (AID 2284010). Summed up:
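PI exclusion, high-content imaging; 8-pt dilution series, 6 h exposure; bidirectional fit vs DMSO (neg. ctrl/baseline); gain of signal = loss of membrane integrity.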

A short description of experiment [4]: CCTE_Harrill_HTTr_CellCount_MCF7: CCTE's Cell Proliferation Assessment for the High-Throughput Transcriptomics (HTTr) Platform, Harrill Lab (AID 2284012; active = hit-call score of the fitted dose curve at least 0.9, where 1 is the maximum;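 note: count of Hoechst-stained nuclei per well by high-content imaging in MCF-7 cells; cells exposed to compound for six hours; intended direction is loss of nuclei count meaning fewer cells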). The method in brief: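 Readout: Hoechst nuclear count by high-content imaging. MCF-7, 8-point dilution series, 6 h exposure. Bidirectional fit vs DMSO baseline.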
Experiment [5] can be described thus: CCTE_Shafer_MEA_acute_burst_duration_mean: CCTE's Neural Acute Assay for Mean Burst Duration, Shafer Lab (AID 2284014).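 Note: hits are decreases in mean burst duration relative to DMSO controls.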 Summed up: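 Mean burst duration was compared between a 40 min baseline and a 40 min recording in the presence of compound (0.03-40 uM, 37 C), giving percent change per well. Cultures were rat cortical neurons at DIV 13 or 15; wells needed ≥10 active electrodes.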

The nature of experiment [6]: CCTE_Shafer_MEA_acute_per_burst_spike_number_mean: CCTE's Neural Acute Assay for Average Number of Spikes Per Burst, Shafer Lab (AID 2284015).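 Note: hits are decreases in mean spikes per burst versus baseline.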 The method in brief:
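Rat primary cortical neurons on 48-well MEAs (DIV 13 or 15) were treated with 0.03-40 uM compound at 37 C. Mean spikes per burst over 40 min were recorded before and after exposure and expressed as percent change from baseline, relative to DMSO.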

A short description of experiment [7]: CCTE_Shafer_MEA_acute_interburst_interval_mean: CCTE's Neural Acute Assay for Mean Interburst Interval, Shafer Lab (AID 2284016).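 Note: percent change of mean interburst interval versus each well's own pre-dose baseline; curves fitted for decrease in interburst interval relative to DMSO.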 The method in brief: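 Rat primary cortical neurons on 48-well MEAs at DIV 13 or 15 were exposed acutely to 0.03-40 uM. Spikes detected at 8x rms noise, 37 C. Mean interburst interval from 40 min recordings expressed as percent change from 40 min pre-treatment baseline.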

Experiment [8] is described as follows: CCTE_Shafer_MEA_acute_burst_percentage_mean: CCTE's Neural Acute Assay for Percentage of Spikes in a Burst, Shafer Lab (AID 2284017).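 For AC50: curve fitted for loss of signal so potency reflects decreased burst percentage.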 Summed up: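 Primary rat cortical neurons on 48-well MEA plates, treated on DIV 13 or 15 at 0.03-40 uM. Spikes detected at 8x rms noise at 37C; percent change from 40-min baseline to 40-min post-dose recording, fitted versus DMSO.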

Experiment [9] is described as follows: CCTE_Shafer_MEA_acute_burst_percentage_std: CCTE's Neural Acute Assay for Standard Deviation of Burst Percentage, Shafer Lab (AID 2284018).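 Note: fitted in the negative direction so actives lower burst percentage SD.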 Summed up: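 Value is percent change from baseline in the across-electrode SD of spikes-in-bursts percentage, wells with >/= 10 active electrodes. Acute 40-min exposure to 0.03-40 uM on DIV 13 or 15 rat cortical cultures, recorded at 37 C after 40-min baseline.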

A short description of experiment [10]: CCTE_Shafer_MEA_acute_per_network_burst_spike_number_mean: CCTE's Neural Acute Assay for Average Number of Spikes in a Network Burst, Shafer Lab (AID 2284019).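 For AC50: curve fitted for loss of signal so actives reduce spikes per network burst.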 The method in brief:
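Percent change from baseline in mean spikes per network burst, spikes detected at 8x rms noise. Each compound at 0.03-40 uM in at least three wells of rat cortical cultures, recorded 40 min before and 40 min during exposure.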

Experiment [11] in a line: CCTE_Shafer_MEA_acute_per_network_burst_spike_number_std: CCTE's Neural Acute Assay for Standard Deviation of Number of Spikes in a Network Burst, Shafer Lab (AID 2284020).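 Note: fitted for decrease in spike-number SD versus DMSO so actives lower it.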 The method in brief:
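Endpoint: percent change from 40 min baseline in standard deviation of spikes per network burst, after 40 min compound exposure (0.03-40 uM, 37 C). Cortical rat neurons on MEA at DIV 13 or 15; spikes detected at 8x rms noise, 300-5000 Hz band-pass.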

A short description of experiment [12]: CCTE_Shafer_MEA_acute_network_burst_percentage: CCTE's Neural Acute Assay for Percentage of Network Bursts, Shafer Lab (AID 2284022).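 Note: curves fitted for loss so actives lower network burst percentage.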 The method in brief: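 Rat primary cortical neuron networks on 48-well MEA plates, DIV 13 or 15, treated acutely with compound (0.03-40 uM, at least three wells). Percent of spikes within network bursts compared between 40-min recordings before and during exposure at 37 C, expressed as percent change.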

Experiment [13] can be described thus: CCTE_Shafer_MEA_acute_cross_correlation_area: CCTE's Neural Acute Assay for Area of Cross Correlation, Shafer Lab (AID 2284024).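 Note: curves fitted for loss of cross-correlation area so actives lower synchrony.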 The method in brief: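 Rat primary cortical neurons on 48-well MEA, DIV 13 or 15; compounds 0.03-40 uM. Baseline and post-exposure 40 min recordings at 37 C; percent change in area under pooled inter-electrode cross-correlation near zero lag, relative to DMSO.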

The nature of experiment [14]: CCTE_Shafer_MEA_acute_cross_correlation_HWHM: CCTE's Neural Acute Assay for Cross Correlation at Half Width at Half Maximum, Shafer Lab (AID 2284026).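 For outcome: spontaneous network firing of rat primary cortical neurons on multiwell microelectrode arrays.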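 Note: hits are a decrease in cross-correlogram half width relative to DMSO.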 The method in brief: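 Rat primary cortical neurons on 48-well MEA plates; 40-min baseline and 40-min post-exposure recordings at 37 C on DIV 13 or 15, compounds 0.03-40 uM. Spikes detected at 8x rms noise; percent change in cross-correlogram HWHM per well vs baseline.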

Experiment [15] is described as follows: CCTE_Shafer_MEA_acute_synchrony_index: CCTE's Neural Acute Assay for Synchrony, Shafer Lab (AID 2284027).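 Note: network synchrony index of spontaneous spiking in primary rat cortical neurons on MEAs; fitted for loss of signal so actives lower synchrony relative to DMSO.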 Summed up:
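Rat cortical cultures, DIV 13/15; spikes detected at 8x rms noise, 300-5000 Hz band-pass. Compound 0.03-40 uM, ≥3 wells; 40-min pre- and post-exposure recordings, 37 C. Readout: % change in synchrony index; loss-of-signal fit vs DMSO.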

Experiment [16] can be described thus: CCTE_Harrill_HTTr_Apoptosis_MCF7: CCTE's 6-hour Apoptosis Assessment for the High-Throughput Transcriptomics (HTTr) Platform, in MCF-7 cells cultured in DMEM + 10% fetal bovine serum, Harrill Lab (AID 2284011). The method in brief:
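MCF-7 cells in DMEM + 10% FBS exposed 6 h to chemicals over an eight-point dilution series. Caspase-3/7 activation imaged by high-content CellEvent Green staining; fitted bidirectionally versus DMSO.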

Experiment [17] addresses Estrogen receptor (Homo sapiens) (UniProt P03372). In words: CCTE_Deisenroth_AIME_384WELL_LUC_Active: CCTE's 384-well Estrogen Receptor Transactivation Assay with AIME metabolic competence (ERTA luciferase; metabolism positive), Deisenroth Lab (AID 2284030; active = hit-call score of the fitted dose curve at least 0.9, where 1 is the maximum). Summed up: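 Chemicals (10-point, 0.002-200 uM) were first incubated 2 hours with alginate-immobilized induced male Sprague Dawley rat liver S9. The conditioned medium was then applied to VM7Luc4E2 cells for 24 hours, with ER luciferase induction read by luminescence relative to 17beta-estradiol.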

Experiment [18] in a line: CCTE_Shafer_MEA_dev_firing_rate_mean: CCTE's Neural Network Formation Assay for Mean Firing Rate, Shafer Lab (AID 2284031). Summed up: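 Read-out: spike count/recording length, averaged over active electrodes, then AUC across days 5, 7, 9, 12. Rat cortical cultures on MEA; continuous 12-day exposure, media and treatment renewed DIV 5, 9; DMSO baseline.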
Experiment [19] can be described thus: CCTE_Shafer_MEA_dev_per_burst_spike_percent: CCTE's Neural Network Formation Assay for Percent of Spikes in a Burst, Shafer Lab (AID 2284032). Summed up: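 Value is trapezoidal AUC over recordings on days 5, 7, 9 and 12 of the well-mean fraction of spikes falling in single-electrode bursts; rat cortical cultures exposed continuously from plating, treatment renewed DIV 5 and 9, fitted downward against DMSO.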

Results filed as inconclusive are left out. Activity calls are given as the source filed them. Rule for the calls, unless noted: active = hit-call score of the fitted dose curve at least 0.9, where 1 is the maximum; inactive = score below 0.9.

Chain of Estrogen receptor (Homo sapiens) (P03372 whole entry, looked up): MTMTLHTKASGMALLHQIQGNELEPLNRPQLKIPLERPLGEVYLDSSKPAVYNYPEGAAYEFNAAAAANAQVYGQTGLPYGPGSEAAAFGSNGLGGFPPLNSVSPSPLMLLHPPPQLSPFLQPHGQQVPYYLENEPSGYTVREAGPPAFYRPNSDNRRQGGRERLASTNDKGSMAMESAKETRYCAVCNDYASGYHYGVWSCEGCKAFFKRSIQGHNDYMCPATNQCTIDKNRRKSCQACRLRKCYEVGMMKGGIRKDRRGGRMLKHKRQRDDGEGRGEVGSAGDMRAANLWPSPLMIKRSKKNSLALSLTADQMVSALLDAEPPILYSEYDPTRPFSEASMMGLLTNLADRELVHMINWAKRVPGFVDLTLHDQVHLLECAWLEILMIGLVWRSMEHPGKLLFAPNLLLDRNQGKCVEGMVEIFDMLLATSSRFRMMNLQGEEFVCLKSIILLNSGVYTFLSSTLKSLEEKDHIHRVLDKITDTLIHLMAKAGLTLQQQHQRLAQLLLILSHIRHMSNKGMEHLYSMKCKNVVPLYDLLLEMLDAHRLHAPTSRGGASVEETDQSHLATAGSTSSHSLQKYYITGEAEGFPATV

In general, AC50 refers to the concentration giving half of the maximal activity seen. On to `CCCCOC(=O)COC(=O)c1ccccc1C(=O)OCCCC`, for which the AC50 in [1] was 19.6 nM (active); in experiment [2], 19.6 nM (active); in experiment [13], 11.5 nM (active). For the same compound, the outcome in [3], in experiment [4], in experiment [5], in [6], in experiment [7] and in experiment [8] was inactive. The outcome in experiment [9], in experiment [10], in experiment [11], in [12], in [14] and in experiment [15] was inactive.
In the case of `C[C@@H]1O[C@@H](O[C@H]2C[C@@H](O)[C@]3(CO)[C@H]4[C@H](O)C[C@]5(C)[C@@H](C6=CC(=O)OC6)CC[C@]5(O)[C@@H]4CC[C@]3(O)C2)[C@H](O)[C@H](O)[C@H]1O`, in experiment [3], the outcome was inactive.
In the case of `N#Cc1cccnc1`, the result in experiment [1], in [2], in experiment [3], in [16], in experiment [5] and in experiment [6] was inactive. For the same compound, the compound was called inactive in [7], in [8], in [9], in experiment [10], in [11] and in [12]. Moreover, the outcome in experiment [13], in experiment [14], in [15] and in [17] was inactive.
In the case of `C=CCc1ccccc1O`, the result in experiment [3] was inactive.
Regarding `CCOP(=O)(OCC)OC(=CCl)c1ccc(Cl)cc1Cl`, the result in [3] and in [16] was inactive.
Regarding `CCCSP(=S)(OCC)Oc1ccc(SC)cc1` (centres undefined), the result in experiment [3] and in experiment [16] was inactive.
Regarding `CC(C)[C@@H](Nc1ccc(C(F)(F)F)cc1Cl)C(=O)OC(C#N)c1cccc(Oc2ccccc2)c1` (some centres undefined), the AC50 in [1] is 936 nM (active); in experiment [2], 1250 nM (active); in experiment [5], 841 nM (active); in [6], 0.84 µM (active); in [7] it was 2.12 µM (active); in [8] it was 0.62 µM (active). Also, the AC50 in [9] was 1.28 µM (active); in experiment [10], 415 nM (active); in experiment [11], 289 nM (active); in experiment [12] it was 564 nM (active); in [13], 534 nM (active); in experiment [15], 0.403 µM (active). Further, the outcome in [3], in experiment [14], in [18] and in experiment [19] was inactive.
For `CC(C)(C)c1ccccc1O`, the half-maximal activity concentration (AC50) in experiment [1] was 4820 nM (active); in experiment [2], 4870 nM (active); in [8] it was 20 µM (active); in experiment [9] it was 31.8 µM (active); in [14], 20 µM (active); in [15] it was 20 µM (active). For the same compound, the outcome in experiment [3], in experiment [4], in experiment [5], in [6], in experiment [7] and in experiment [10] was inactive. For the same compound, the outcome in [11], in experiment [12] and in experiment [13] was inactive.
Consider `Oc1ccc(Cc2ccc(O)cc2)cc1`, for which the AC50 in experiment [1] is 4.54 nM (active); in experiment [2] it was 3.77 nM (active); in [6] it was 25.3 µM (active); in experiment [13], 1.64 nM (active). For the same compound, the outcome in [3], in [4], in experiment [5], in experiment [7], in experiment [8] and in [9] was inactive. The compound was classed as inactive in [10], in [11], in experiment [12], in [14] and in experiment [15].
As to `CC(C)(C)c1ccc(CCOc2ncnc3ccccc23)cc1`, the result in [3] was inactive.
